“And” between values parts separate entries of the source, which are not always exact repeats. Equal values may be shown once. Results filed as inconclusive are left out. The source made the active and inactive calls. Calls come from the whole dose curve; as a rule, active = well fitted curve in the direction sought with a large enough effect; inconclusive = small, poorly fitted or top-dose-only effect, or another doubt; inactive = no such curve, though single readings can be large; an effect the other way counts as inactive or inconclusive.
What was measured:
[1] = target: Cellular tumor antigen p53 (Homo sapiens) (UniProt P04637); experiment: Primary qHTS for small molecule compounds that upregulate eGFP-tagged delta133p53alpha (in N-terminal) cells. (AID 2060322); conditions: NCI-H358 eGFP-delta133p53alpha fluorescence, 24 h; activation: hits give high values;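 note: cells pre-induced with doxycycline then dosed without doxycycline; series mostly up to about 56 µM; 0% = DMSO vehicle and 100% = reference activator; nearly all actives have a fitted effect of over 75% in size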
How it was run: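 NCI-H358 cells pre-induced 24 h with 10 ng/ml doxycycline for eGFP-delta133p53alpha, plated dox-free and exposed 24 h at 37C to titrated compounds. Fixed, Hoechst-stained; gated GFP peak intensity by laser scanning cytometry, normalized to DMSO (0%) and 57.5 uM 5-azacytidine (100%).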

[2] = target: Aldehyde dehydrogenase, mitochondrial (Homo sapiens) (UniProt P05091); experiment: qHTS for Inhibitors of the Aldehyde Dehydrogenase Family (ALDH2) Primary screen (AID 2061308);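 note: plate controls were vehicle for no effect and reference inhibitor for full effect; nearly all actives have a fitted effect of over 55% in size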
[3] = target: Retinaldehyde dehydrogenase 3 (Homo sapiens) (UniProt P47895); experiment: qHTS for Inhibitors of the Aldehyde Dehydrogenase Family (ALDH1A3) Validation screen (AID 2061312); note: nearly all actives have a fitted effect of over 45% in size; note: potency is the fitted concentration of half-maximal effect
[4] = BET inhibitor-based combinations targeting novel dependencies in MECOM-rearranged (r) AML: SET-2 cell line (AID 2202231); conditions: SET-2 AML cells viability, CellTiter-Glo luminescence, 48 h; viability: hits give low values, series mostly up to about 46 µM;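 note: plate controls were DMSO treated cells for no effect and wells without cells for full effect; nearly all actives have a fitted effect of over 35% in size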
How it was run: (§1)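 Here, 11-point titrations of each agent were applied to 500 seeded cells and incubated 48 hr; CellTiter-Glo signal, scaled against DMSO and empty wells, was integrated as AUC, then Z-scored within the individual line.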

[5] = BET inhibitor-based combinations targeting novel dependencies in MECOM-rearranged (r) AML: HNT-34 cell line (AID 2202234); note: nearly all actives have a fitted effect of over 35% in size; note: potency is the fitted concentration of half-maximal effect
How it was run: (§2)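 Normalized to DMSO and empty-well controls, the luminescence data from CellTiter-Glo after 48 hr drug exposure were fitted across 11 concentrations. Reported metrics are area under the dose-response curve and its Z-transformed form.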

[6] = BET inhibitor-based combinations targeting novel dependencies in MECOM-rearranged (r) AML: AML-191 cell line (AID 2202236; note: potency is the fitted concentration of half-maximal effect; nearly all actives have a fitted effect of over 35% in size)
How it was run: as §1

[7] = target: Retinaldehyde dehydrogenase 3 (Homo sapiens) (UniProt P47895); experiment: qHTS for Inhibitors of the Aldehyde Dehydrogenase Family (ALDH1A3) Primary screen (AID 2061315);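 note: plate controls were DMSO vehicle for no effect and reference inhibitor for full effect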
[8] = BET inhibitor-based combinations targeting novel dependencies in MECOM-rearranged (r) AML: MV-4-11 cell line (AID 2202233); note: potency is the fitted concentration of half-maximal effect; nearly all actives have a fitted effect of over 45% in size
How it was run: as §2

[9] = BET inhibitor-based combinations targeting novel dependencies in MECOM-rearranged (r) AML: UCSD-AML1 cell line (AID 2202235); note: nearly all actives have a fitted effect of over 40% in size; note: potency is the fitted concentration of half-maximal effect
How it was run: as §2

[10] = BET inhibitor-based combinations targeting novel dependencies in MECOM-rearranged (r) AML: AML-194 cell line (AID 2202237; note: potency is the fitted concentration of half-maximal effect; nearly all actives have a fitted effect of over 40% in size)
How it was run: as §1

Cellular tumor antigen p53 (Homo sapiens), sequence (P04637 whole entry, looked up): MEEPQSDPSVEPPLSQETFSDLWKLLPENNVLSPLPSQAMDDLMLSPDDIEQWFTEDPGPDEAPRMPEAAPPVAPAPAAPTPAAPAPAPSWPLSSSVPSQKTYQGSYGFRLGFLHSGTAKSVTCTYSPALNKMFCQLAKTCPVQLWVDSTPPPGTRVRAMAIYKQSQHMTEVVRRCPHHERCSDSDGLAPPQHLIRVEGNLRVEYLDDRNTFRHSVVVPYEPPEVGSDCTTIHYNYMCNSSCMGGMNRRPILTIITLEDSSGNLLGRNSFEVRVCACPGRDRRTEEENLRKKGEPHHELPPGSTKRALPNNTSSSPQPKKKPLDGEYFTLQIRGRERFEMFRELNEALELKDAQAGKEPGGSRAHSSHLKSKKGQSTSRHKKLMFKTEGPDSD

N#Cc1ccc(Oc2ccc3c(c2)COB3O)cc1
inactive: activation [1] 19.4% and -4.77% | Potency [2] | viability [4] 109% | Potency [5]
active: Potency [3] 2.82 µM | Potency [6] 13.2 µM

COc1cc(C)c(Sc2cnc(NC(=O)c3ccc(CNC(C)C(C)C)cc3)s2)cc1C(=O)N1CCN(C(C)=O)CC1 (configuration not stated)
inactive: activation [1] -11.2% and 19.6% | Potency [2] | Potency [3] | Potency [7]
active: Potency [8] 7.42 µM | Potency [5] 16.6 µM | Potency [9] 16.6 µM | Potency [6] 16.6 µM | Potency [10] 14.8 µM

c1cc(OCCN2CCCCC2)cc(-c2n[nH]c3ccc(-c4ncn[nH]4)cc23)c1
active: Potency [8] 1.86 µM | Potency [5] 14.8 µM | Potency [9] 13.2 µM
inactive: activation [1] 5.89% and 12.9% | Potency [2] | Potency [3] | Potency [7]

COc1ccc2c(Oc3ccc(NC(=O)c4c(C)n(CC(C)(C)O)n(-c5ccccc5)c4=O)cc3F)ccnc2c1
active: Potency [8] 0.209 µM | Potency [5] 4.68 µM | Potency [6] 20.9 µM
inactive: activation [1] -9.3% and -1.91% | Potency [2] | Potency [3] | Potency [7] | Potency [9]

Cc1ccc(Nc2cc(-c3cccc(N4C(=O)c5ccccc5C4=O)c3)ncn2)cc1NS(C)(=O)=O
active: Potency [8] 10.5 µM
inactive: activation [1] 19.8% and 20% | Potency [2] | Potency [3] | Potency [7]

O=C(Nc1cccnn1)N1CCC(=Cc2cccc(Oc3ccc(C(F)(F)F)cn3)c2)CC1
inactive: activation [1] -1.43% | Potency [2] | Potency [3] | Potency [7] | Potency [9]
active: Potency [6] 18.6 µM | Potency [10] 18.6 µM
